# Data: PubChem BioAssay (NCI)
# This is part of a sample that, as a whole, favours compounds with a hit. Of some 79,000 tested, about 15% had one in any assay. Unmarked numbers belong to inactive results. The source made the active and inactive calls. Rule as the data show it: active = growth inhibition above about 70%; inactive = the rest.
# How the values were obtained:
# [1] = NCI Yeast Anticancer Drug Screen. Data for the rad50 strain (AID 155);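 also: 0% = growth of vehicle-only cultures of the same strain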; details: S. cerevisiae rad50 strain growth inhibition, active compounds read high
# In short: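 Yeast carrying a defined DNA repair defect were exposed to test compounds, and growth was compared with vehicle-treated controls to give percent inhibition.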
# [2] = NCI Yeast Anticancer Drug Screen. Data for the mec2-1 strain (AID 157); details: S. cerevisiae mec2-1 strain, active compounds read high
# In short: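 Readout is yeast growth inhibition, normalised to vehicle-treated controls, in the mec2-1 strain exposed to compound.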
# [3] = NCI Yeast Anticancer Drug Screen. Data for the sgs1 mgt1 strain (AID 161);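 also: 0% = growth of cultures given vehicle only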; details: S. cerevisiae sgs1 mgt1 strain, active compounds read high
# In short: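 This yeast growth screen uses a strain with defined DNA-repair lesions; compound-treated growth is compared with vehicle-treated growth.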
# [4] = NCI Yeast Anticancer Drug Screen. Data for the cln2 rad14 strain (AID 165);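 also: 0% = growth equal to vehicle treated cultures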; details: S. cerevisiae cln2 rad14 strain, active compounds read high
# In short: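 Relative to vehicle controls, growth inhibition of compound-treated cln2 rad14 yeast was recorded.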
# [5] = NCI Yeast Anticancer Drug Screen. Data for the bub3 strain (AID 167); details: S. cerevisiae bub3 mutant strain, active compounds read high
# In short: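 Compounds were applied to a genetically altered yeast strain carrying a cell-cycle control defect. Growth inhibition was scored against vehicle-treated controls.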
# [6] = NCI Yeast Anticancer Drug Screen. Data for the mlh1 rad18 strain (AID 175); details: S. cerevisiae mlh1 rad18 strain growth inhibition, active compounds read high
# In short: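 Test agents were incubated with a yeast strain of defined genotype (DNA damage repair defect). Inhibition of growth was derived by comparison with vehicle-exposed cultures.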
# [7] = at 5.0 µM (retest, dose inferred, filed as 0.5)
# [8] = at 50.0 µM (retest, dose inferred, filed as 5.0)
SMILES,"growth inhibition [1, 7]","growth inhibition [1, 8]",growth inhibition ([1]; at 50.0 µM),"growth inhibition [2, 7]","growth inhibition [2, 8]",growth inhibition ([2]; at 50.0 µM),"growth inhibition [3, 7]","growth inhibition [3, 8]",growth inhibition ([3]; at 50.0 µM),"growth inhibition [4, 7]","growth inhibition [4, 8]",growth inhibition ([4]; at 50.0 µM),"growth inhibition [5, 7]","growth inhibition [5, 8]",growth inhibition ([5]; at 50.0 µM),"growth inhibition [6, 7]","growth inhibition [6, 8]",growth inhibition ([6]; at 50.0 µM)
CCOC(=O)Cc1cc(=O)oc2c(CN3CCN(c4ccc(C)cc4)CC3)c(O)ccc12,3%,55%,60.8%,3%,77% (active),51.7%,-1%,87% (active),38.2%,8%,74% (active),1.2%,7%,86% (active),26.8%,3%,81% (active),78.8% (active)
C/C(=N\N=C(N)N)c1ccc2c(c1)Cc1cc(/C(C)=N/N=C(N)N)ccc1-2,42%,98% (active),87.8% (active),40%,99% (active),88.8% (active),39%,99% (active),84.7% (active),43%,99% (active),87.2% (active),52%,98% (active),83.3% (active),54%,98% (active),90% (active)
CN(C)c1ccc(/C=N/c2nc(-c3ccccc3)cs2)cc1,9%,90% (active),94.9% (active),7%,96% (active),98.4% (active),5%,92% (active),98% (active),2%,89% (active),97.2% (active),1%,93% (active),93.2% (active),23%,95% (active),97.8% (active)
Clc1ccccc1CN1COc2c(cc(Cl)c3cccnc23)C1,21%,99% (active),98.6% (active),6%,99% (active),99.5% (active),87% (active),100% (active),99.4% (active),6%,99% (active),98.8% (active),61%,99% (active),99.3% (active),97% (active),99% (active),99% (active)
O=[N+]([O-])c1ccc(Sc2c3ccccc3nc3ccccc23)nc1,94% (active),99% (active),98.3% (active),82% (active),99% (active),97.5% (active),62%,99% (active),97.7% (active),83% (active),98% (active),96.7% (active),49%,99% (active),96.5% (active),66%,99% (active),97.2% (active)
O=C(CCN1CCN(c2cccc(Cl)c2)CC1)N1CCc2c([nH]c3ccccc23)C1c1cccnc1 (configuration not stated),17%,17%,90.4% (active),10%,10%,92% (active),8%,8%,90.4% (active),9%,9%,92% (active),8%,8%,91.3% (active),23%,23%,89.7% (active)
CN1CCN(CC(=O)c2c(-c3ccccc3)[nH]c3ccccc23)CC1,68%,4%,33.2%,56%,1%,15.8%,66%,7%,9.45%,50%,21%,33.1%,58%,4%,-9.9%,80% (active),1%,8.15%
c1ccc(CC(Cc2ccccc2)c2cccnc2)cc1,18%,84% (active),98.7% (active),21%,62%,98.3% (active),35%,89% (active),98.7% (active),34%,66%,97.9% (active),43%,88% (active),99% (active),25%,84% (active),98.3% (active)
C[C@@H]1CN(CC2COc3ccccc3O2)[C@@H](C)CN1CC1COc2ccccc2O1 (some centres not stated),63%,80% (active),86.8% (active),74% (active),86% (active),84.3% (active),84% (active),98% (active),97.4% (active),52%,65%,92.8% (active),52%,77% (active),84.7% (active),82% (active),94% (active),94.5% (active)
CC1=C(C(=O)Nc2cccc3ccccc23)C(c2cccc([N+](=O)[O-])c2)C(C(=O)Nc2cccc3ccccc23)=C(C)N1,27%,40%,76.2% (active),22%,50%,60.2%,7%,32%,77.1% (active),-3%,14%,70.6% (active),34%,58%,81.5% (active),-22%,23%,88.1% (active)
Clc1sc2ccccc2c1Cl,2%,-18%,22.2%,-5%,-3%,-11.9%,2%,1%,25.2%,4%,-4%,36.6%,-79%,0%,-7.55%,-1%,-2%,14.6%
CC(CCC(=O)O)(c1cc(Br)c(O)c(Br)c1)c1cc(Br)c(O)c(Br)c1,19%,91% (active),90.8% (active),-1%,72% (active),90% (active),-2%,75% (active),81.5% (active),-16%,75% (active),92.4% (active),-3%,78% (active),88.6% (active),-14%,87% (active),90.4% (active)
O=C1c2cccc(O)c2C(=O)c2c(OC3OC(CO)C(O)C(O)C3O)cccc21 (configuration not stated),6%,68%,76.8% (active),10%,48%,24.5%,4%,52%,78% (active),16%,59%,34.4%,6%,60%,74.8% (active),-7%,62%,47.5%
COc1ccccc1/C=N/Nc1nnc(N/N=C/c2ccccc2OC)c2ccccc12,-1%,56%,74.6% (active),13%,73% (active),95.8% (active),10%,89% (active),58%,-8%,82% (active),97.3% (active),-5%,94% (active),96.2% (active),-5%,99% (active),93.4% (active)
CCC/C(C)=N/NC(=S)SC,70% (active),95% (active),96.8% (active),38%,95% (active),90.5% (active),27%,96% (active),94.2% (active),6%,84% (active),77.5% (active),65%,94% (active),96.7% (active),72% (active),95% (active),96.3% (active)
C#CCN(N=O)C(=O)NCCCC(NC(C)=O)C(=O)NCc1ccccc1 (configuration not stated),-4%,19%,78.9% (active),-26%,-10%,-5.35%,3%,36%,43.6%,-8%,12%,27.1%,6%,26%,-13.6%,-2%,42%,25.8%
CC(C(=O)c1ccc(Cl)cc1)C1OC(=O)C(Cl)=C1Cl (configuration not stated),43%,54%,90.8% (active),37%,51%,93.4% (active),43%,70% (active),92.9% (active),32%,43%,87.7% (active),40%,72% (active),91.5% (active),56%,71% (active),91.7% (active)
CC(C)Cn1cnc2c(SCc3cccc(F)c3)nc(N)nc21,0%,27%,-10.4%,-1%,12%,8.05%,2%,31%,67.8%,-5%,54%,-10.2%,2%,35%,73.3% (active),0%,45%,37%
CC(=O)Oc1c(C)cc(C)cc1Cc1cc(C(C)=O)cc(Cc2cc(C)cc(C)c2OC(C)=O)c1OC(C)=O,30%,91% (active),94.5% (active),17%,88% (active),93.2% (active),47%,91% (active),95.6% (active),28%,88% (active),97% (active),22%,87% (active),94.3% (active),46%,91% (active),92.5% (active)
